Screening results from PubChem.
The list is not random: actives were taken first. Their share in the collection is about 1.3%.
PKA-R2B act – activators of PKA-R2B holoenzyme, primary screen, biochemical, fluorescence polarization, Cy5-IP20, human; 0.079% of 340,000 active; AID 504700, 2011; activation, % at 11.4 µM; PKA-R2B holoenzyme dissociation; R2B truncated from residue 108, S112A mutant; 0% DMSO only, 100% 113 µM cGMP; cAMP-dependent protein kinase catalytic subunit beta (Homo sapiens) + cAMP-dependent …;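 active = activation above a cutoff set at the mean over all compounds plus 3 SD, cut at about 18% in these data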;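 also: higher means more holoenzyme dissociation and a rise in polarization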
PKA-R1A activ – activators of PKA-R1A holoenzyme, primary screen, biochemical, fluorescence polarization, Cy5-IP20, bovine R1A, mouse PKAc | PKA-R1A dissociation; scaled: DMSO 0%, 113 µM cGMP 100% | activation, % at 11.4 µM | 0.083% of 340,000 active | AID 504707, 2011;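 active = percent activation above the mean of all tested compounds plus 3 SD, cut at about 19% in these data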;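 also: higher means more PKAc released from R1A so a rise in polarization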
Neddyl block – inhibitors of cullin neddylation, primary screen, biochemical, TR-FRET, uHTS, NAE and Ubc12; 0.58% of 360,000 active; NEDD8-conjugating enzyme Ubc12 (Homo sapiens) + NEDD8-activating enzyme E1 regulatory …; AID 651699, 2012; inhibition, % at 25 µM; in the data active = inhibition above about 36%
Target sequence (P61081 whole entry, looked up): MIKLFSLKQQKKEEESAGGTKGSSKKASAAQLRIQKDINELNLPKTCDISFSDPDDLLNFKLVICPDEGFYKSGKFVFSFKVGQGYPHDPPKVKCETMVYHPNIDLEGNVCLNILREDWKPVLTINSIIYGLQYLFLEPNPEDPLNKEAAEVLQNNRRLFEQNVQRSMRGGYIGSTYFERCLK
Target sequence (Q13564 whole entry, looked up): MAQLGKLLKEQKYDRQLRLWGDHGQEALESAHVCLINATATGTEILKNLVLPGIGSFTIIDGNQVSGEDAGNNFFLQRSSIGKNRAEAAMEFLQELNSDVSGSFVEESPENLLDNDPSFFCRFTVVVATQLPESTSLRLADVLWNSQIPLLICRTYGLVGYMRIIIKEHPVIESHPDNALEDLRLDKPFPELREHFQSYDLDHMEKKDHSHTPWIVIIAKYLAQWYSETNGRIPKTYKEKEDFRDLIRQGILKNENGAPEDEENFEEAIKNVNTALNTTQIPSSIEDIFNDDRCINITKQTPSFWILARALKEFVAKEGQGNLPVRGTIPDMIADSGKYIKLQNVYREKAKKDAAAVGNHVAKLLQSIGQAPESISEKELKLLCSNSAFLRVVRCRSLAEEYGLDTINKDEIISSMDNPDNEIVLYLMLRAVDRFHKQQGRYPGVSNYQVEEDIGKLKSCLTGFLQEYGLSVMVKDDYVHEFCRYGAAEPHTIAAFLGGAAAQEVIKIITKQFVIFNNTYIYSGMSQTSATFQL
Rpn11 block – Rpn11 (PSMD14) deubiquitinase inhibitors, primary screen, biochemical, fluorescence polarization, uHTS | 26S proteasome non-ATPase regulatory subunit 14 (Homo sapiens), O00487 | human 26S proteasome, Ub4-pepOG fluorescence polarization; 20S core pre-blocked with epoxomicin | calls only at 20 µM | 0.59% of 360,000 active | AID 588493, 2011;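 active = inhibition at 20 µM, scaled to each plate's controls, above about 33%, limit read from the data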
Rpn11 inh conf – Rpn11 (PSMD14) deubiquitinase inhibitors, confirmation, biochemical, fluorescence polarization, single concentration | 29% of 1,900 active | shares compounds with Rpn11 block | purified human 26S proteasome, Ub4-pepOG fluorescence polarization; proteasome pretreated with epoxomicin | inhibition, % at 20 µM | AID 602318, 2012
MMP-2 counter – MMP-2 enzyme inhibition, confirmation, counter-screen for RPN11 inhibitor project, biochemical, fluorescence, single concentration. 4% of 1,900 active. shares compounds with Rpn11 block. inhibition, % at 20 µM. recombinant MMP-2, FRET peptide cleavage fluorescence;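 also: human MMP-2 activated beforehand with APMA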
Thrombin FP – bovine thrombin protease inhibition, confirmation, counter-screen for Rpn11 inhibitor project, biochemical, fluorescence polarization, single concentration; shares compounds with Rpn11 block; 13% of 1,900 active; inhibition, % at 20 µM; bovine thrombin cleavage of Ub4-pepOG;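 active = mean inhibition at least 40% at 20 µM, or signal 3 deviations below plate average, so some actives read negative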;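 also: plate controls were thrombin with DMSO for no effect and buffer wells lacking thrombin for full effect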
* hit, by the source's call; i = inactive; . = not tested or not shown; + = active, no number. Rule as the data show it, unless noted: active = inhibition above about 40%; inactive = the rest.

SMILES	PKA-R2B act	PKA-R1A activ	Neddyl block	Rpn11 block	Rpn11 inh conf	MMP-2 counter	Thrombin FP
CCN(CC)C(=O)c1ccc2nc3ccccc3nc2c1	-6	2	-10	i	.	.	.
Cc1ccc(C(=O)C[n+]2cc(Br)cc(Br)c2)cc1[N+](=O)[O-]	-11	1	-49	i	.	.	.
O=C(COC(=O)CCN1C(=O)/C(=C\C=C\c2ccccc2)SC1=S)Nc1ccc(Br)cc1	6	1	0	+	23	-13	-32
COc1ccccc1OC(C)C(=O)N1CC(=O)Nc2ccccc21 (stereo not drawn)	-6	-6	-6	i	.	.	.
Brc1cccc(-c2nc3ccc(Br)cn3c2Cc2ccccc2)c1	.	.	-454	+	21	-24	-1
CCN(CC)CCCN(C(=O)c1ccc(Br)cc1)c1nc(-c2ccc(OC)cc2)cs1	-1	2	-10	i	.	.	.
O=C(COc1ccccc1)NCC(c1ccco1)N1CCCCC1 (stereo not drawn)	-3	-2	6	i	.	.	.
COc1cccc(C(=O)CN2C(=O)C(C)(C)Oc3ccc(C(=O)N4CCOCC4)cc32)c1	1	4	0	i	.	.	.
COc1ccc(Br)cc1C(=O)Nc1cccc(-c2nnc(-c3ccco3)o2)c1	1	-4	32	+	32	-40	2
CCOC(=O)c1nc2cc3n(c(CC(C)C)c-2c1C)CC(C)=C3C	-6	9	.	+	18	6	14
CC(=O)OCCc1c2ccccc2c(CCCN(C)C)c2ccccc12	-3	3	36*	i	.	.	.
Cc1ccccc1NC(=O)Cn1nnc(C(=O)NCc2ccco2)c1N	0	8	0	i	.	.	.
O=C(Nn1cnnc1)c1cc(Cl)cc(Cl)c1	-5	13	-1	i	.	.	.
CC1=C/C(=C(/c2ccc(O)c(C)c2)c2ccccc2S(=O)(=O)O)C=CC1=O	0	-11	-79	i	.	.	.
CN(C)c1ccc(C=c2c3cc(O)ccc3n3c2cc(-c2ccccc2)[n+]3C)cc1	6	-5	-88	+	177*	109*	155*
Cc1ccccc1S(=O)(=O)Oc1cccc2c(O)cccc12	3	-9	0	i	.	.	.
COCCCn1c(=O)/c(=C/c2ccccc2OC(F)F)s/c1=C(\C#N)C(=O)NCCOC	-3	-1	9	+	24	47*	-1
O=[N+]([O-])c1ccc(C=NNc2ccccc2)cc1	-15	-10	-61	+	36	-21	25
Cc1ccc(-c2nn(CC(=O)NCc3cc(-c4nn(C)c(=O)c5ccccc45)ccc3C)c(=O)c3ccccc23)cc1	1	0	-7	+	7	-20	-3
Cc1ccc2oc(=O)c3cc(C(=O)NCCCN4CCCCCC4)sc3c2c1	-9	-7	-9	+	7	-4	-9
COc1ccc(/C=C2\SC(=S)N(CC(=O)Nc3nnc(C)s3)C2=O)cc1	8	0	6	+	3	-8	-5
COCCCn1c(=O)/c(=C\c2ccccc2OC(F)F)s/c1=C(/C#N)C(=O)NCCOC	7	2	36	.	.	.	.
COc1cccc(Cn2c(N)c(C#N)c3nc4ccccc4nc32)c1OC	6	16	34	+	34	-40	9
CCN1C(=O)/C(=C2/Sc3ccccc3N2CC)S/C1=N\c1ncn[nH]1	-4	2	-338	+	162*	-70	104*
CNC[C@H]1Oc2ccc(NC(=O)Nc3ccccc3)cc2CC(=O)N([C@H](C)CO)C[C@H]1C	-2	-7	-12	i	.	.	.
SMILES	PKA-R2B act	PKA-R1A activ	Neddyl block	Rpn11 block	Rpn11 inh conf	MMP-2 counter	Thrombin FP
CCC(C)(C(=O)Nc1ccc2c(c1)OCCO2)N(C(C)=O)c1ccc(C(N)=O)cc1 (stereo not drawn)	2	7	1	+	0	-28	2
Cc1ccc(OCc2nnc(-c3ccc(Cl)cc3)o2)cc1	5	1	0	i	.	.	.
COC(=O)c1ccc(-n2c(C)cc(-c3csc(NC(=O)c4ccc(S(=O)(=O)N(C)C)cc4)n3)c2C)cc1	-8	-4	1	i	.	.	.
COc1ccc2cc3c(N)nn(C(=O)Cc4ccc(Cl)cc4)c3nc2c1	11	-1	35	i	.	.	.
O=C1/C(=C/c2ccc3c(c2)OCO3)Oc2cc(OCC(=O)N3CCC[C@H]3C(=O)O)ccc21	-10	-17	0	i	.	.	.
COc1cc2[nH]c(=S)n(C3CCCC3)c(=O)c2cc1OC	-3	-5	0	i	.	.	.
Clc1ccc2ccc3cccnc3c2n1	-2	8	0	i	.	.	.
COc1ccc(C(=O)CSc2nnc(NC(=O)C3CC(=O)N(c4ccccc4)C3)s2)cc1 (stereo not drawn)	-4	-14	-73	+	13	2	-4
CSCCC(NC(=O)c1ccccc1)C(=O)N1CCN(C(c2ccccc2)c2ccccc2)CC1 (stereo not drawn)	-3	-14	10	i	.	.	.
CN1CCN(c2ccc(-c3cc(NC=O)c4ncc(-c5ccc(F)c(Cl)c5)n4c3)cc2)CC1	.	.	33	+	27	-8	14
NC(=S)N/N=C/c1coc2ccc(Br)cc2c1=O	5	-1	-6	.	.	.	.
Cc1ccc2nc(NC(=O)c3ccc(S(=O)(=O)N4CCCc5ccccc54)cc3)sc2c1	1	-4	26	+	-15	-34	-14
NC(=O)N/N=C/c1sc(N2CCCCC2)nc1-c1cccs1	-5	-1	13	+	4	-11	-1
Cc1ccc(S(=O)(=O)N2CCCC2C(=O)Nc2nc3ccccc3s2)cc1 (stereo not drawn)	-3	-2	-2	+	-14	0	-19
COc1ccc(S(=O)(=O)NC2CC2)cc1-n1cnnn1	.	.	-5	i	.	.	.
COc1ccc(NC(=O)Cn2c(CCC(=O)O)ccc2-c2ccccc2)cc1	-6	5	13	i	.	.	.
CCc1cc2c(=O)[nH]c(Cc3ccccc3)nc2s1	7	3	-84	i	.	.	.
